# GalR3 antagonist = GalR3 antagonists in HEK293 cells, primary screen, cell-based, fluorescence readout; 0.44% of 360,000 active; inhibition, % at 3 µM; HEK293 GalR3-CNG cAMP membrane potential fluorescence; galR3 body fused to GalR1 C-terminus; AID 651719, 2012;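 active means inhibition above the screen-wide average plus 3 SD, cut at about 13% in these data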;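 further: forskolin and galanin both at EC90 stimulate the cells; cAMP rise reported by CNG channel membrane potential dye signal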
# NR2F2 inh = NR2F2 transcriptional activity inhibitors, primary screen, cell-based, luciferase reporter, HEK293T, luminescence; HEK293T NGFI-A luciferase reporter; AID 686940, 2013; inhibition, % at 8.6 µM; COUP transcription factor 2 (Homo sapiens), P24468; 0.7% of 370,000 active;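 active means inhibition above a per-plate cutoff, mean inhibition of test wells between control levels plus 3 SD, cut at about 38% in these data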;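 further: cells cotransfected with COUP-TFII expression vector driving the NGFI-A reporter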
# NCOA2 inhibitor = inhibition of GAL4-SRC2 driven luciferase reporter, primary screen, SRC2 inhibitor project, cell-based, luminescence; Nuclear receptor coactivator 2 (Homo sapiens), Q15596; HEK293 GAL4-SRC2 luciferase reporter; inhibition, % at 9 µM; 0.17% of 370,000 active;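 active means inhibition above the mean inhibition of all tested compounds plus 3 SD, set per campaign, cut at about 52% in these data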
# NCOA3 inh = SRC3 coactivator transcriptional activity inhibitors, primary screen, cell-based, luminescence | 0.17% of 360,000 active | AID 588352, 2011 | HEK293 GAL4-SRC3 luciferase reporter | inhibition, % at 3.6 µM | Nuclear receptor coactivator 3 (Homo sapiens), Q9Y6Q9;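 active means inhibition above a per-campaign cutoff, the mean of all compounds plus 3 SD, cut at about 60% in these data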;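 further: higher means less SRC3-driven luciferase light from the GAL4 reporter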
# NCOA1 inh = SRC1 coactivator transcriptional activity inhibitors, primary screen, cell-based, luminescence. 0.12% of 360,000 active. Nuclear receptor coactivator 1 (Homo sapiens), Q15788. HEK293 GAL4-SRC1 luciferase reporter. inhibition, % at 3.6 µM;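 active means inhibition above the campaign mean plus 3 SD, with each screening campaign given its own cutoff, cut at about 60% in these data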
# NR5A2 inv ag = LRH-1 (NR5A2) inverse agonists, primary screen, cell-based, luminescence, HEK293T, StAR-luciferase reporter | Nuclear receptor subfamily 5 group A member 2 (Homo sapiens), O00482 | LRH-1 transfected, 24 h | inhibition, % at 3.6 µM | 0.13% of 360,000 active;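 active means inhibition above the mean inhibition of all tested compounds plus 3 SD, cut at about 73% in these data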
# VP16 Luc counter = Gal4-VP16 luciferase reporter inhibitors, counter-screen for COUP-TFII antagonist project, cell-based, luminescence, HEK293; shares compounds with NR2F2 inh; inhibition, % at 8.5 µM; 25% of 2,500 active; AID 687007, 2013; in the data active means inhibition above about 13%
# COUP-TFII conf = NR2F2 transcriptional activity inhibitors, confirmation, cell-based, luciferase reporter, HEK293, triplicate | shares compounds with NR2F2 inh | AID 687008, 2013 | inhibition, % at 8.5 µM | HEK293 NGFI-A luciferase reporter, luminescence | 45% of 2,500 active;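 active means mean inhibition over three repeats above a set limit taken from the earlier primary screen, cut at about 38% in these data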
# Numbers stand for hits; i = inactive; nt = no result given. Rows were chosen to be rich in hits. Some 1.1% of all compounds tested hit in one or more screens of this group.
SMILES,GalR3 antagonist,NR2F2 inh,NCOA2 inhibitor,NCOA3 inh,NCOA1 inh,NR5A2 inv ag,VP16 Luc counter,COUP-TFII conf
Cc1ccc(NC(=O)c2cc(CC(C)C)nc3ccccc23)cc1,i,i,i,i,i,i,nt,nt
CCc1nc(CN2CCCC(C(=O)c3ccc4c5c(cccc35)CC4)C2)c(C)[nH]1 (stereo unspecified),i,i,i,i,i,i,nt,nt
O=C(O)c1ccccc1C(=O)Nc1cccc([N+](=O)[O-])c1,i,i,i,i,i,i,nt,nt
CCC(C(=O)NCc1ccccc1)n1c(CSCCOc2ccccc2)nc2ccccc21 (stereo unspecified),i,58,75,nt,nt,i,i,i
NC(=O)c1cccc(-c2noc(-c3ccccc3F)n2)c1,i,57.5,i,i,i,i,21.9,i
COc1cc(/C=C2\COC/C(=C\c3cc(OC)c(OC)c(OC)c3)C2=O)cc(OC)c1OC,i,60,75,i,i,i,92,103
FC(F)(F)c1cccc(Cc2noc(CN3CCC(c4ccncc4)CC3)n2)c1,i,53,i,i,i,i,i,i
Cc1oc(-c2ccc3c(c2)OCCO3)cc1C(=O)O,i,52.0,74.5,i,i,i,i,i
COc1ccc2cc3c(N)nn(C(=O)c4ccc(Cl)c([N+](=O)[O-])c4)c3nc2c1,i,i,i,i,i,i,nt,nt
CC(/C=C1\SC(=O)N(CCCC(=O)O)C1=O)=C\c1ccccc1,i,91.5,92.7,i,i,i,91.7,100.2
CN(C)c1ccc(Nc2ncnc3ccc(Br)cc23)cc1,i,38.2,i,i,i,i,i,i
COC(=O)[C@]12C[C@H](CC(=O)N3CCSCC3)C(=O)N(CCC3=CCCCC3)C1=C[C@H](C1CCCC1)O[C@@H]2C,nt,i,i,nt,nt,nt,nt,nt
C[C@H]1[C@@H](OC(=O)NC2CCC2)CC[C@@]23CCCN2C(=O)CCC[C@@H]13,nt,i,nt,nt,nt,nt,nt,nt
C[C@H](CO)N1C[C@H](C)[C@H](CN(C)C(=O)Nc2ccc3c(c2)OCO3)OCc2cnnn2CCCC1=O,i,i,i,nt,nt,nt,nt,nt
Cc1cc(=O)n2c3c(c4c(cc13)c(CN(C)C)cc(=O)n4C)OC2,i,78,58,i,i,i,i,i
CCc1cccc(CC)c1NC(=O)CSc1nc2ccc(N3C(=O)C4C5C=CC(C5)C4C3=O)cc2s1 (stereo unspecified),i,39,i,i,i,i,i,i
COc1cccc(OCC(=O)Nc2ccncc2)c1,i,i,i,i,i,i,nt,nt
Nn1c(SCC(=O)NC2CCCCCC2)nnc1-c1ccco1,i,i,i,i,i,i,nt,nt
CC(C)(CCl)C(=O)Nc1ccc(OC(F)(F)F)cc1,i,i,i,i,i,i,nt,nt
Cc1ccccc1N(C)C(=O)CN1CCN(c2nc(-c3ccccc3)cs2)CC1,nt,i,i,nt,nt,nt,nt,nt
CN1[C@@H](Cc2ccccc2)COc2cccc(F)c2S1(=O)=O,nt,i,i,nt,nt,nt,nt,nt
CCN1C/C(=C/c2ccc(N3CCOCC3)cc2)C(=O)/C(=C/c2ccc(N3CCOCC3)cc2)C1,i,37.4,i,i,i,i,23.9,39.4
O=C(Nc1cccc2ncccc12)c1ccc(OCc2ccccc2)cc1,i,43,i,i,i,i,i,i
COC(=O)c1cc2c(c3c4cc(OC)ccc4n(S(=O)(=O)c4ccc(OC)cc4)c13)C(=O)N(C)C2,i,i,i,nt,nt,nt,nt,nt
CC(=C\c1ccccc1)/C=C1/SC(=S)N(CCCC(=O)O)C1=O,i,38.0,53.0,i,i,i,72.5,50.9
c1csc(CCNc2ncnc3sc4c(c23)CCC4)c1,i,67,i,i,i,i,i,46
O=C(CCCOc1ccccc1)Nc1ccc(Cl)c(S(=O)(=O)N2CCOCC2)c1,i,49,i,i,i,i,i,i
